Compound activity (PubChem BioAssay)
Compounds with a hit are over-represented: about 4% of the library has one in this group of screens.
HIF-2a inh: blocks HIF-2a reporter activity. 786-0 RCC cells HIF-2a reporter, luciferase luminescence, overnight. AID 624352. 0.72% of 360,000 active. inhibition, % at 18.8 µM;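 active = inhibition of the luminescence signal of 40% or more relative to plate controls, in a single-dose primary screen at 18.75 µM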
EBV LMP1 NFkB: Epstein-Barr LMP1 NF-kappaB reporter inhibition | LMP1-induced NF-kappaB luciferase reporter cells, luminescence | inhibition, % at 12.5 µM | 0.69% of 350,000 active | AID 504558; in the data active = inhibition above about 41%;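 note: 0% = neutral control wells and 100% = reference inhibitor control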
TROY NFkB inh: inhibitors of TROY-dependent NF-kB signaling; Q293 LMP1-TROYcd NF-kB luciferase reporter, 4 h; inhibition, % at 10 µM; 0.98% of 360,000 active; AID 1347056;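 active = compounds whose plate-normalised and pattern-corrected inhibition of the luciferase reporter signal at the single screening dose is 50% or more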
TWEAK-Fn14 inh: inhibitors of TWEAK-Fn14 interaction signaling; inhibition, % at 10 µM; AID 1159606; TWEAK-stimulated Fn14 reporter cells, luciferase luminescence, 8 h; 2% of 360,000 active; in the data active = inhibition above about 50%
MITF TRPM1 inh: MITF TRPM1 promoter inhibition in SK-MEL-5 cells. SK-MEL-5 TRPM1 promoter luciferase, 24 h. inhibition, % at 12.5 µM. 0.83% of 330,000 active;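 active = mean inhibition across replicates of 60% or more, whatever share of single replicates reaches that level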
Peg3 promoter: Peg3 promoter activity inhibition | HeLa PEG-Prom luciferase reporter, luminescence, overnight | inhibition, % at 20 µM | 1.7% of 360,000 active | AID 588405;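 active = inhibition of at least 50% at 20 µM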
* = called active by the depositor; x = no result shown.

SMILES	HIF-2a inh	EBV LMP1 NFkB	TROY NFkB inh	TWEAK-Fn14 inh	MITF TRPM1 inh	Peg3 promoter
CCNC(=S)N1CCN(CCNC2=CC(=O)CC(C)(C)C2)CC1	8.4	-25.4	-5.8	-16.6	-3.7	14.6
CCOc1ccccc1C=NNC(=O)C(=O)NN=Cc1ccccc1OCC	10.3	7.1	-6.7	-12.1	-5.1	17.4
Cc1ccc(NC(=O)c2ncn(CCCN[C@H](C)c3cccc4ccccc34)n2)cc1C	-29.0	-12.0	-4.7	-6.0	59.7	84.6*
O=C1/C(=C/c2cccnc2)CCc2c1[nH]c1ccccc21	-199.6	10.6	7.4	62.4*	-81.0	-126.9
CC1(C)CCc2cc(-c3ccnc(=S)[nH]3)ccc2O1	-73.8	-25.2	49.8	62.0*	-18.8	-176.8
CCC(C)(CCNC(=O)Cc1ccccc1)c1ccccc1OC (stereo not given)	9.1	-2.1	-11.2	11.1	-6.9	23.0
Cc1cccc(N2CCN(C(=O)c3ccc(CS(=O)Cc4cccc(Cl)c4)o3)CC2)c1C (stereo not given)	13.4	7.6	41.7	0.2	-3.0	11.7
Cc1ccc(N(C)S(=O)(=O)c2cccc(C(=O)Nc3nc4ccccc4[nH]3)c2)cc1	-57.8	4.3	31.9	54.2*	-2.1	18.6
COC(=O)c1c(-c2cccs2)csc1NC(=O)CN1CCOCC1	-112.7	-33.1	66.6*	21.1	-22.3	-103.5
CC(Cc1ccccc1)NC(=S)CN1CCCC1=S (stereo not given)	6.2	4.2	11.2	0.2	-4.7	7.0
C=CCn1c(SCC(=O)c2[nH]c(C)c(C(=O)OC)c2C)nc2scc(-c3ccc(OC)c(OC)c3)c2c1=O	11.9	3.4	-4.4	-14.9	104.7*	10.0
CN(C)S(=O)(=O)c1cccc(C(=O)Nc2n[nH]c(C(F)(F)F)n2)c1	0.2	1.2	-1.9	-3.3	14.4	8.3
O=C1c2cc(O)c(O)cc2OC(c2ccc(O)c(O)c2)C1O (stereo not given)	8.9	-5.7	-7.3	14.6	-5.1	-1.6
NC(CCc1ccccc1)c1csc(NC(=O)NCCc2ccccc2)n1 (stereo not given)	-17.6	x	10.4	7.5	x	92.6*
Cc1ccc(S(=O)(=O)n2nc(OC(=O)c3ccccc3C)cc2N)cc1	4.7	5.3	29.8	57.0*	-6.3	18.8
CCC(=O)Oc1oc(-c2ccccc2)nc1C=Nc1ccc(C)cc1	14.9	2.1	72.0*	10.4	-4.4	-6.9
CC(=O)NCCc1ccc(C(=O)COC(=O)C2CCCCC2)cc1	-21.1	-4.5	85.8*	89.6*	-1.4	-43.8
CN(C)CCNc1nc(Oc2ccccc2)c2sccc2n1	8.4	x	-8.6	-20.5	x	4.5
COc1ccc(/C=C2/C(=O)ON=C2c2ccccc2)cc1OC	41.2*	9.4	-36.6	-8.7	28.2	30.6
COc1ccccc1C1(CC(=O)O)CCOC(C)(C)C1 (stereo not given)	9.8	68.5*	13.1	-12.3	-3.3	-2.8
CCc1cccc(CC)c1NC(=O)C1CC(=O)N(c2ccc3c(c2)OCCO3)C1 (stereo not given)	18.2	2.6	21.8	68.9*	4.4	-12.3
CCOc1ccccc1NC(=O)CN1C(=O)NC(Cc2c[nH]c3ccccc23)C1=O (stereo not given)	16.0	-5.3	1.7	6.1	19.7	21.9
CC(=O)c1cnc2c(-c3ccc(Cl)cc3)cnn2c1C	-279.9	-36.2	-67.3	3.7	-64.3	-280.0
Cc1ccc2nc(C)cc(N/N=C/c3ccccc3O)c2c1	-56.8	-1.2	-27.8	14.0	-10.0	-17.9
O=C(COc1ccccc1)Nc1nc(-c2ccc(S(=O)(=O)N3CCOCC3)cc2)cs1	18.3	15.4	37.4	49.1	11.7	23.6
O=C(NCc1ccc(Cl)cc1)c1cccnc1	13.4	-36.1	-5.4	13.6	-6.8	-9.2
CCCCOC(=O)c1[nH]c2c(c1C)C(=O)CC(c1cc(OC)c(OC)c(OC)c1)C2 (stereo not given)	7.7	12.7	48.8	72.7*	x	20.8
Cc1ccc(Nc2c(-c3ccccn3)nc3cccc(C)n23)cc1	28.8	27.1	8.4	14.8	70.6*	34.9
O=C1NC(Cc2ccccc2)C(=O)N1Cc1cc([N+](=O)[O-])cc2c1OCOC2 (stereo not given)	14.8	55.2*	-3.4	-0.6	-4.3	20.6
C(=C\c1ccccc1)/CN1CCN(C(c2nnnn2-c2ccc3c(c2)OCCO3)C2CC2)CC1 (stereo not given)	9.1	x	21.8	57.6*	x	25.6
